Peg3 promoter: reduces Peg3 promoter-driven luciferase expression in HeLa | HeLa PEG-Prom luciferase reporter, luminescence, overnight | inhibition, % at 20 µM | actives 1.7% (n = 360,000) | AID 588405;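 active means inhibition of at least 50% at 20 µM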
KKLEB cytotox: counter-screen for CF NF-kB inhibitors: cytotoxicity; AID 602141; activity change (cytotoxicity), % at 5 µM; KKLEB CF airway cells viability, ATPlite luminescence, overnight; active compounds read low; cells stimulated with P. aeruginosa culture filtrate; actives 0.36% (n = 360,000);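 active means corrected activity change at or below -50% at 5 µM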
HIF-2a block: HIF-2a inhibition | AID 624352 | actives 0.72% (n = 360,000) | inhibition, % at 18.8 µM | 786-0 RCC cells HIF-2a reporter, luciferase luminescence, overnight;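 active means inhibition of the luminescence signal of 40% or more relative to plate controls, in a single-dose primary screen at 18.75 µM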
ABHD5-PLIN5 inh: inhibitors of human ABHD5-perilipin-5 interaction. actives 0.78% (n = 360,000). Split G. princeps luciferase complementation, luminescence, 4 h. inhibition, % at 4 µM;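 active means inhibition above the mean inhibition across every tested compound plus 3 SD, cut at about 22% in these data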;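 further: 0% = DMSO only wells and the 100% control is not disclosed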
TRPM1 prom inh: reduces MITF-dependent TRPM1 promoter luciferase signal. SK-MEL-5 TRPM1 promoter luciferase, 24 h. inhibition, % at 12.5 µM. actives 0.83% (n = 330,000). AID 488899;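 active means mean inhibition across replicates of 60% or more, whatever share of single replicates reaches that level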
CF NFkB block: cystic fibrosis NF-kB activation inhibition | inhibition, % at 5 µM | AID 588850 | actives 0.86% (n = 360,000) | KKLEB NF-kB-GFP reporter, PAF-induced, GFP fluorescence overnight;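 active means at least 50% inhibition at 5 µM, scaled per plate between neutral and stimulator controls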;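 further: PAF is a Pseudomonas aeruginosa culture filtrate used as stimulus; plate controls were PAF-stimulated DMSO wells for no effect and unstimulated DMSO wells for full effect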
* = called active by the depositor. Only some compounds are listed: those with a hit (about 3% of all), similar ones and a draw of the others.

COc1ccc(C2=Nc3ccccc3N(C(=O)c3ccc(C)cc3)C2C(=O)Nc2c(C)cccc2C)cc1 (stereo unspecified) was read as HIF-2a block -32 and ABHD5-PLIN5 inh -5.
For C=C(C(=O)c1ccccc1)C(C)CC(=O)c1ccccc1 (stereo unspecified) the results were Peg3 promoter 72*, KKLEB cytotox -26, HIF-2a block 26, ABHD5-PLIN5 inh 14, TRPM1 prom inh 3 and CF NFkB block 14.
`CC[C@H](C)[C@@H](CO)NC(=O)[C@H]1O[C@@H](n2ccc(N)nc2=O)[C@H](O)[C@@H]1O` gave Peg3 promoter -2, KKLEB cytotox -1, HIF-2a block 8, ABHD5-PLIN5 inh -5 and CF NFkB block 11.
Screening O=C1Nc2cc(C(=O)NCCCN3CCOCC3)ccc2S/C1=C/c1cccc(Cl)c1 returned Peg3 promoter 107*, KKLEB cytotox -11, HIF-2a block -2, ABHD5-PLIN5 inh 6, TRPM1 prom inh -9 and CF NFkB block -5.
Screening COC1(OC)C(/C=C/c2ccc(Cl)cc2)C(C#N)(C#N)C1(OC)OC (stereo unspecified) returned Peg3 promoter 63*, KKLEB cytotox -60*, HIF-2a block 13, ABHD5-PLIN5 inh 16, TRPM1 prom inh 14 and CF NFkB block 57*.
For CCC(=O)NNc1nc2c(C)cc(C)cc2s1 the results were Peg3 promoter -2, KKLEB cytotox 1, HIF-2a block -32, ABHD5-PLIN5 inh 5, TRPM1 prom inh 1 and CF NFkB block 18.
For CCOc1ccccc1NC(=O)C(=O)N/N=C/c1cc(Br)ccc1O the results were Peg3 promoter 53*, KKLEB cytotox -21, HIF-2a block -1, ABHD5-PLIN5 inh 1, TRPM1 prom inh 59 and CF NFkB block 31.
`OC(CNCCc1ccc(Cl)cc1)COc1ccc2ccccc2c1` (stereo unspecified) gave Peg3 promoter 67*, KKLEB cytotox -4, HIF-2a block 1, ABHD5-PLIN5 inh 4, TRPM1 prom inh 1 and CF NFkB block 1.
`COC1=C(C)C(=O)C2=C(C1=O)C1C3CC4=C(C(=O)C(OC)=C(C)C4=O)C(CNC(=O)C(C)=O)N3C(C#N)C(C2)N1C` (stereo unspecified) gave Peg3 promoter 101*, KKLEB cytotox -44, HIF-2a block 78*, ABHD5-PLIN5 inh -14, TRPM1 prom inh 114* and CF NFkB block 81*.
For COc1ccc2nc(C)cc(N/N=C/c3ccccc3)c2c1 the results were Peg3 promoter 107*, KKLEB cytotox -5, HIF-2a block -11, ABHD5-PLIN5 inh 9, TRPM1 prom inh 99* and CF NFkB block -312.
`COc1ccc(CNCCC(c2ccc(F)cc2)c2ccc(OC(C)C)cc2)cc1OC` (stereo unspecified) gave Peg3 promoter 110*, KKLEB cytotox -1, HIF-2a block 13, ABHD5-PLIN5 inh 1, TRPM1 prom inh 15 and CF NFkB block 9.
Screening CCOC(=O)c1c2ccc(OCC(=O)N/N=C/c3ccc(C)cc3)cc2n2ccccc12 returned Peg3 promoter 84*, KKLEB cytotox -5, HIF-2a block -30, ABHD5-PLIN5 inh -2, TRPM1 prom inh 7 and CF NFkB block -11.
`CCC1Nc2ncnc(N3CCCCC3)c2N(Cc2ccc(OC)cc2)C1=O` (stereo unspecified) gave Peg3 promoter 17, KKLEB cytotox -8, HIF-2a block 2, ABHD5-PLIN5 inh -7, TRPM1 prom inh 3 and CF NFkB block 21.
COc1ccc(S(=O)(=O)Nc2cccc3c2O[C@H](CN(C)Cc2ccccc2)[C@@H](C)CN([C@H](C)CO)C3=O)cc1 was read as Peg3 promoter 8, KKLEB cytotox -9, HIF-2a block 4, ABHD5-PLIN5 inh -4, TRPM1 prom inh -4 and CF NFkB block 12.
`Cc1cccnc1C(NC(=O)C1CCN(Cc2ccc(Cl)cc2)CC1)c1ccccc1` (stereo unspecified) gave Peg3 promoter 13, KKLEB cytotox -6, HIF-2a block -3, ABHD5-PLIN5 inh -1 and CF NFkB block 13.
Screening CCc1cc2c(=O)n(Cc3ccco3)c(SCC(=O)NCC3CCCO3)nc2s1 (stereo unspecified) returned Peg3 promoter 4, KKLEB cytotox 5, HIF-2a block 0, ABHD5-PLIN5 inh 8, TRPM1 prom inh 6 and CF NFkB block -12.
Screening CCC(C)NC(=O)c1ccc2c(Cl)c3c(nc2c1)CCC3 (stereo unspecified) returned Peg3 promoter -242, KKLEB cytotox -11, HIF-2a block -331, ABHD5-PLIN5 inh 0, TRPM1 prom inh -53 and CF NFkB block 4.
Screening Cc1ccc(NC(=O)CSC(N)=O)cc1Cl returned Peg3 promoter -3, KKLEB cytotox -13, HIF-2a block 29, ABHD5-PLIN5 inh -18, TRPM1 prom inh 2 and CF NFkB block -11.
`Cc1ccc(NC(=O)CSc2nc3ccccc3c3nc(CCn4cncc4C)nn23)c(C)c1` gave Peg3 promoter 96*, KKLEB cytotox -19, HIF-2a block 6, ABHD5-PLIN5 inh 6, TRPM1 prom inh -14 and CF NFkB block 5.
`C[C@H](CO)N1C[C@H](C)[C@@H](CN(C)C(=O)Nc2ccc(C(F)(F)F)cc2)Oc2c(NC(=O)Nc3ccc(C(F)(F)F)cc3)cccc2C1=O` gave Peg3 promoter 56*, KKLEB cytotox -20, HIF-2a block 8, ABHD5-PLIN5 inh -3, TRPM1 prom inh -6 and CF NFkB block 5.
COc1ccc2c(c1)[nH]c1c(=O)n(/N=C/c3ccc(OC)c(CN4CCCC4)c3)cnc12 was read as Peg3 promoter -23, KKLEB cytotox 5, HIF-2a block -30, ABHD5-PLIN5 inh -1, TRPM1 prom inh -10 and CF NFkB block 1.
`O=C(CSc1ccc(Cl)cc1)Nc1cccc(-c2nc3ccccc3[nH]2)c1` gave Peg3 promoter 51*, KKLEB cytotox -9, HIF-2a block 3, ABHD5-PLIN5 inh 13, TRPM1 prom inh 1 and CF NFkB block -43.
Screening COc1ccccc1N1CCN(c2ccc3c(c2)S(=O)(=O)c2cccc(C(=O)NCc4cccc(F)c4)c2C3=O)CC1 returned Peg3 promoter 18, KKLEB cytotox -12, HIF-2a block -15, ABHD5-PLIN5 inh -4 and CF NFkB block 6.
`OCCNc1ncnc2c1c(-c1ccccc1)c(-c1ccccc1)n2Cc1ccco1` gave Peg3 promoter 7, KKLEB cytotox -4, HIF-2a block 21, ABHD5-PLIN5 inh 13, TRPM1 prom inh 10 and CF NFkB block 17.
For CSc1ccc(CNC(=O)Cc2ccc(NC(=O)C3=C(C)OCCS3)cc2)cc1 the results were Peg3 promoter -296, KKLEB cytotox -27, HIF-2a block -166, ABHD5-PLIN5 inh -3, TRPM1 prom inh -32 and CF NFkB block 0.
